USP28 inh: blocks human USP28 ubiquitin-rhodamine cleavage; purified USP28, Ub-rhodamine cleavage fluorescence, 30 min; actives 3% (n = 47,000); AID 1645857; inhibition, % at 25 µM; Q96RU2
USP30 inh: blocks human USP30 ubiquitin-rhodamine cleavage; Q70CQ3; purified USP30, Ub-rhodamine cleavage fluorescence; inhibition, % at 25 µM; actives 5.3% (n = 47,000)
USP17 block: blocks human USP17 ubiquitin-rhodamine cleavage; inhibition, % at 50 µM; AID 1645855; A8MUK1; actives 6.5% (n = 47,000); purified USP17, Ub-rhodamine cleavage fluorescence, 3 h
OTUD3 inh: blocks human OTUD3 ubiquitin-rhodamine cleavage. Q5T2D3. purified OTUD3, Ub-rhodamine fluorescence, 2 h. inhibition, % at 25 µM. actives 0.7% (n = 47,000). AID 1645858
Target sequence (Q5T2D3 whole entry, looked up): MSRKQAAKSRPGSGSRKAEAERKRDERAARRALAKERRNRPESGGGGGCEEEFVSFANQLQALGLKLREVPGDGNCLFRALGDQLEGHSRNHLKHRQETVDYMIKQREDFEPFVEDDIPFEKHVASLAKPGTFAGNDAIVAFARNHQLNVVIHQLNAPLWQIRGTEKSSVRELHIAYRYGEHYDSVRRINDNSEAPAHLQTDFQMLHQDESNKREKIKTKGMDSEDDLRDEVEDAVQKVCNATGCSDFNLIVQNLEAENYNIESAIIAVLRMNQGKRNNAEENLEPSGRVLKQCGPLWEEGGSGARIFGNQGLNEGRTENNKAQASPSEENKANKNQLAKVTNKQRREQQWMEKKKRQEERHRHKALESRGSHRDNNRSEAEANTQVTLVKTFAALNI
The depositor's hits bear a star. Sampled rows, rich in hits. Any-hit rate of the full collection: about 12%. No stated cut-off is given here; in the data, active means inhibition above about 30%; inactive means the rest.

For COc1cccc(-n2c(SCC(=O)N3CCc4ccccc43)nnc2-c2cccnc2)c1 the results were USP28 inh 4, USP30 inh 1, USP17 block 16 and OTUD3 inh 2.
For COc1ccc(C(=O)NC2CCN(Cc3c(C)noc3C)CC2)c(C)c1 the results were USP28 inh -16, USP30 inh -43, USP17 block 2 and OTUD3 inh -9.
COCCN1C(=O)c2ccccc2C(C(=O)NCc2ccccc2OC)C12CCCC2 (centres undefined) was read as USP28 inh -6, USP30 inh -16, USP17 block -11 and OTUD3 inh -13.
Screening O=C(Nc1ccc(CN2CCOCC2)cc1)c1cc2cc(Br)ccc2o1 returned USP28 inh 47*, USP30 inh -34, USP17 block 5 and OTUD3 inh -12.
For CCSc1nnc(-c2c[nH]c3ccccc23)n1C1CC1 the results were USP28 inh 0, USP30 inh 12, USP17 block 13 and OTUD3 inh -7.
`O=C1C/C(=C\c2cccc(Br)c2)Cc2ccccc21` gave USP28 inh 34*, USP30 inh 21, USP17 block 14 and OTUD3 inh 22.
COc1ccc(C(O)=C2C(=O)C(=O)N(CCN3CCOCC3)C2c2cccc(O)c2)cc1 (centres undefined) was read as USP28 inh 0, USP30 inh -5, USP17 block -22 and OTUD3 inh 5.
For COc1ccc(CCN2COc3c(cc(Cl)c4cccnc34)C2)cc1OC the results were USP28 inh 30, USP30 inh 49*, USP17 block 93* and OTUD3 inh 10.
`COc1ccc2[nH]c3c(c2c1)CCN1C(=O)N(c2ccccc2C(=O)NCc2ccc4c(c2)OCO4)C(=O)[C@]31C` gave USP28 inh 8, USP30 inh 2, USP17 block 29 and OTUD3 inh 2.
`CCOc1ccccc1C(=O)Nc1cc(N2CCCS2(=O)=O)ccc1C` gave USP28 inh 32*, USP30 inh 29, USP17 block 14 and OTUD3 inh 15.
`COc1ccc(-c2cc3c(=O)n(CC(=O)NCc4ccccc4)ncn3n2)cc1` gave USP28 inh 15, USP30 inh 43*, USP17 block 25 and OTUD3 inh 5.
`COc1ccc(NC(=O)CC(=O)c2ccc([N+](=O)[O-])cc2)cc1S(=O)(=O)Nc1ccc(Cl)cc1` gave USP28 inh 26, USP30 inh 61*, USP17 block 38* and OTUD3 inh 13.
Screening CCN1CCCC1CN(Cc1cc2ccc(C)c(C)c2[nH]c1=O)C(=O)NCc1ccccc1 (centres undefined) returned USP28 inh -36, USP30 inh -217, USP17 block 7 and OTUD3 inh -52.
Cc1cccc(C(=O)Nc2ccc(N3CCCCC3)c(NC(=O)Nc3ccccc3Cl)c2)c1 was read as USP28 inh -6, USP30 inh -13, USP17 block -1 and OTUD3 inh -1.
`Cc1ccc(S(=O)(=O)Nc2cc3[nH]c(=O)[nH]c3cc2C)c(C)c1` gave USP28 inh -10, USP30 inh -13, USP17 block -1 and OTUD3 inh -17.
Cc1ccc(NC(=O)CCc2nc(CSc3nnc(-c4ccccc4)o3)no2)cc1 was read as USP28 inh 4, USP30 inh 15, USP17 block 6 and OTUD3 inh 4.
`Cc1ccc(-c2nc(-c3ccccc3)c(S(=O)(=O)CC(=O)Nc3ccc(C)c(C)c3)[nH]2)cc1` gave USP28 inh 14, USP30 inh 1, USP17 block 37* and OTUD3 inh 32*.
For Cc1cc(C)c(C)c(Oc2coc3cc(O)ccc3c2=O)c1 the results were USP28 inh 34*, USP30 inh 7, USP17 block 6 and OTUD3 inh 6.
Screening O=C(COc1ccc(Cl)cc1)NCc1nnc(SCC(=O)NCc2ccc(F)cc2)o1 returned USP28 inh 7, USP30 inh 27, USP17 block 1 and OTUD3 inh 0.
`COc1ccc(CN2CCN(C(=O)c3n[nH]c4c3CCCC4)CC2)cn1` gave USP28 inh -4, USP30 inh -15, USP17 block -1 and OTUD3 inh 0.
`Cc1ccc(Cn2nnc3c(=O)[nH]c(C4CCN(C(=O)c5ccccc5)CC4)nc32)cc1` gave USP28 inh 9, USP30 inh 43*, USP17 block 10 and OTUD3 inh 9.
O=C(COc1ccc(Cl)cc1Cl)Nc1noc2ccccc12 was read as USP28 inh 0, USP30 inh -13, USP17 block 40* and OTUD3 inh -6.
`CC(=O)Nc1cccc(C(=O)OCc2cc(=O)n3c(C)csc3n2)c1` gave USP28 inh 16, USP30 inh -207, USP17 block -32 and OTUD3 inh -145.
COCCOc1ccc(C(=O)N[C@H](C)c2nc3cc(-c4ccccc4F)ncn3n2)cc1 was read as USP28 inh 0, USP30 inh 8, USP17 block 0 and OTUD3 inh 0.
`CCN1C(=O)[C@H]2CN(C(=O)N(C)C)C[C@H]2C12CCN(C(=O)c1cccnc1)CC2` gave USP28 inh 2, USP30 inh -7, USP17 block -31 and OTUD3 inh -4.
Screening COc1cc(NC(=O)COC(=O)Cn2cnc3ccccc32)cc(OC)c1 returned USP28 inh 51*, USP30 inh 1, USP17 block -3 and OTUD3 inh -3.
Cc1ccc(-c2nnc(-n3ncc(C#N)c3N)c3ccccc23)cc1C was read as USP28 inh 12, USP30 inh 0, USP17 block 62* and OTUD3 inh 0.
Screening O=S(=O)(NC1CCc2ccccc21)c1ccc(-n2cnnn2)cc1 (centres undefined) returned USP28 inh 24, USP30 inh 39*, USP17 block 4 and OTUD3 inh 7.
`CN(Cc1ccccc1)C(=O)c1ccc(CNS(=O)(=O)c2ccc(F)cc2)cc1` gave USP28 inh 9, USP30 inh 21, USP17 block 3 and OTUD3 inh 5.
Screening CS(=O)(=O)c1ccc(-c2nnc(NC(=O)c3ccco3)o2)cc1 returned USP28 inh 9, USP30 inh 10, USP17 block 6 and OTUD3 inh 10.
`COc1cccc(CC(=O)N[C@@H](C)c2nc3cc(-c4ccc(F)cc4)ncn3n2)c1` gave USP28 inh 8, USP30 inh 13, USP17 block 9 and OTUD3 inh 22.
For O=C(NCCCc1ccccc1)C1CCN(c2nc3ccc(Br)cc3[nH]2)CC1 the results were USP28 inh -18, USP30 inh -19, USP17 block -19 and OTUD3 inh -11.
For c1ccc(COc2ncnc3scc(-c4ccccc4)c23)cc1 the results were USP28 inh 34*, USP30 inh -19, USP17 block 14 and OTUD3 inh 3.
Screening CC(C)Cn1c(N2CCNCC2)nc2c1c(=O)[nH]c(=O)n2C returned USP28 inh 14, USP30 inh 47*, USP17 block 10 and OTUD3 inh 14.
CC1=C(C(=O)Nc2cccc(C)c2C)C2(CCN(C(C)C)CC2)OC1=O was read as USP28 inh 11, USP30 inh 1, USP17 block 9 and OTUD3 inh 6.

From PubChem BioAssay
